Several values for one entry are separate records, joined by “and”; a condition that tells them apart may be missing. Equal entries are not always repeated. Inconclusive results are not listed. More than one record can exist for a structure, and the calls need not agree. Activity calls are given as the source filed them. The calls were made as follows, unless noted: active = hit-call score of the fitted dose curve at least 0.9, where 1 is the maximum; inactive = score below 0.9.
Assays:
[1] = ACEA_ER_80hr: ACEA Biosciences xCELLigence Real-Time Cell Analysis on Estrogen Receptor Agonism for Proliferation (AID 2282667; active = hit-call score of the fitted dose curve at least 0.9, where 1 is the maximum); conditions: T47D proliferation, impedance (xCELLigence), 80 h
Procedure, shortened: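 Estrogen-driven proliferation is captured as electrode impedance in T47D cells 80 h after compound addition. Test articles ran at 8 concentrations, 1:4 dilutions from 100 uM final, in two replicate plates.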

[2] = ATG_CRE_CIS: Attagene CIS-FACTORIAL HepG2 Assay for human cAMP Responsive Element (CRE) binding protein 3 (AID 2282926); conditions: HepG2 CRE cis-reporter, Attagene multiplexed mRNA; actives raise or lower the signal
Procedure, shortened: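 Transfected HepG2 were treated for 24 hours, then RNA was extracted and reporter cDNA amplified with sequence-specific primers. Labelled fragments were separated by capillary electrophoresis, and the CRE signal was fitted bidirectionally with DMSO as baseline.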

[3] = target: CCAAT/enhancer-binding protein beta (Homo sapiens) (UniProt P17676); experiment: ATG_C_EBP_CIS: Attagene CIS-FACTORIAL HepG2 Assay for human CCAAT/Enhancer Binding Protein (C/EBP) beta (AID 2282927); conditions: HepG2 Attagene cis-factorial transcription factor reporter; actives raise or lower the signal
Procedure, shortened: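 Endogenous transcription factor activity in human liver HepG2 cells is inferred from induction of a CEBPB-linked reporter mRNA. Exposure lasts 24 h; activity is fitted in both directions relative to DMSO.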

[4] = ATG_CMV_CIS: Attagene CIS-FACTORIAL HepG2 Assay for human CMV (Internal Marker) (AID 2282928); conditions: HepG2 CMV promoter reporter, transcription factor profiling; actives raise or lower the signal;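 also: endpoint acts as a background internal control marker rather than a target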
Procedure, shortened: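 CMV internal-marker background readout in transiently transfected HepG2 cells bearing cis-regulated reporter units. Reporter mRNA is measured 24 h after dosing by RT-PCR and capillary electrophoresis, with bidirectional fitting against DMSO.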

[5] = ATG_DR4_LXR_CIS: Attagene CIS-FACTORIAL HepG2 Assay for human Liver X Receptor (LXR), DR4 submotif (AID 2282929); conditions: HepG2 Attagene DR4 cis-reporter, mRNA transcription; actives raise or lower the signal
Procedure, shortened: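 HepG2 cells were transiently transfected with multiple cis-regulated reporter units and dosed for 24 hours. The DR4 reporter mRNA was quantified by RT-PCR, 6-FAM labelling and capillary electrophoresis. Bidirectional fits used DMSO as baseline.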

[6] = target: Aryl hydrocarbon receptor (Homo sapiens) (UniProt P35869); experiment: ATG_Ahr_CIS: Attagene CIS-FACTORIAL HepG2 Assay for human Aryl Hydrocarbon Receptor (Ahr) (AID 2282930); conditions: HepG2 AhR cis-factorial reporter transcription; actives raise or lower the signal
Procedure, shortened: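 Transient MRTU transfection of HepG2 → 24 h compound exposure → total RNA, oligo(dT) RT → PCR, 6-FAM extension, HpaI cut → CE fluorescence. DMSO = baseline; bidirectional curve fit.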

[7] = ATG_AP_1_CIS: Attagene CIS-FACTORIAL HepG2 Assay for human Activator Protein 1 (AP-1) (AID 2282931); conditions: HepG2 Attagene cis-factorial AP-1 reporter mRNA; actives raise or lower the signal
Procedure, shortened: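 HepG2 cells transiently transfected with cis-element-driven reporter transcription units, dosed for 24 hours. Reporter mRNA measured by RT-PCR, 6-FAM labelling, HpaI digestion and capillary electrophoresis. Bidirectional fitting against DMSO baseline.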

[8] = ATG_AP_2_CIS: Attagene CIS-FACTORIAL HepG2 Assay for human Activator Protein 2 (AP-2) (AID 2282932); conditions: HepG2 AP-2 cis-reporter, Attagene transcription factor profiling; actives raise or lower the signal
Procedure, shortened: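 Step one: transient transfection of HepG2 with reporter transcription units. Step two: 24 h chemical exposure. Step three: RNA extraction, RT-PCR, labelled fragment analysis by capillary electrophoresis; DMSO serves as baseline.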

[9] = ATG_BRE_CIS: Attagene CIS-FACTORIAL HepG2 Assay for human Bone Morphogenetic Protein (BMP) Response Element (BRE) (AID 2282933); conditions: HepG2 BMP response element reporter, Attagene transcription factor profiling; actives raise or lower the signal
Procedure, shortened: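 Read-out: reporter mRNA induction quantified by RT-PCR and capillary electrophoresis after 24 h chemical exposure of transfected HepG2 cells. Endogenous factor activity on the BMP response element; gain or loss fitted against DMSO baseline.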

[10] = target: Retinoic acid receptor alpha (Homo sapiens) (UniProt P10276); experiment: ATG_DR5_RAR_CIS: Attagene CIS-FACTORIAL HepG2 Assay for human Retinoic Acid Receptor Alpha (RARE), DR5 submotif (AID 2282934); conditions: HepG2 Attagene cis-factorial RARE DR5 reporter, mRNA; actives raise or lower the signal
Procedure, shortened: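 Transient MRTU transfection of HepG2; 24 h compound treatment; TriZol RNA, oligo(dT) RT, PCR, FAM labelling, capillary electrophoresis. Bidirectional fit vs DMSO. Endogenous TF activity at DR5 RARE.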

[11] = target: Transcription factor E2F1 (Homo sapiens) (UniProt Q01094); experiment: ATG_E2F_CIS: Attagene CIS-FACTORIAL HepG2 Assay for human E2F Transcription Factor 1 (AID 2282935); conditions: HepG2 Attagene cis-reporter, E2F reporter RNA transcripts; actives raise or lower the signal
Procedure, shortened: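 Total RNA from 24 h-treated, reporter-transfected HepG2 cells undergoes DNase I treatment, oligo(dT) reverse transcription, PCR and 6-FAM primer extension before capillary electrophoresis.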

[12] = ATG_E_Box_CIS: Attagene CIS-FACTORIAL HepG2 Assay for human Enhancer Box (E-box) (AID 2282936); conditions: HepG2 E-box cis-reporter transcription, actives raise or lower the signal
Procedure, shortened: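 DMSO served as negative control and baseline for bidirectional fitting. Human hepatoma HepG2 cells, transiently transfected with cis-reporter constructs, were dosed 24 h; reporter mRNA read by RT-PCR and capillary electrophoresis.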

[13] = ATG_M_61_CIS: Attagene CIS-FACTORIAL HepG2 Assay for M61 Transcription Factor (Internal Marker) (AID 2282937); conditions: HepG2 Attagene CIS-FACTORIAL M61 internal marker reporter; actives raise or lower the signal
Procedure, shortened: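 HepG2 cells transiently transfected with multiplexed cis-promoter reporter units reporting endogenous transcription factor activity, measured 24 h after dosing. Reporter mRNA quantified by RT-PCR and capillary electrophoresis; bidirectional fit against DMSO baseline.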

[14] = ATG_EGR_CIS: Attagene CIS-FACTORIAL HepG2 Assay for human Early Growth Response 1 (EGR1) (AID 2282938); conditions: HepG2 Attagene CIS-FACTORIAL EGR reporter mRNA; actives raise or lower the signal
Procedure, shortened: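 HepG2 cells transiently transfected with cis-element-driven multiplexed reporter units, dosed for 24 h. EGR1-element reporter mRNA quantified by RT-PCR, 6-FAM labelling, HpaI digestion and capillary electrophoresis; bidirectional fit versus DMSO.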

[15] = ATG_M_19_CIS: Attagene CIS-FACTORIAL HepG2 Assay for M19 Transcription Factor (Internal Marker) (AID 2282939); conditions: HepG2 Attagene CIS-FACTORIAL M19 internal marker reporter; actives raise or lower the signal
Procedure, shortened: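 Readout: fluorescent reporter-transcript fragments by capillary electrophoresis after RT-PCR. Human HepG2 liver cells carried transfected MRTU constructs reporting endogenous transcription-factor activity; exposure 24 h. Gain or loss of signal fitted relative to DMSO.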

[16] = ATG_ERE_CIS: Attagene CIS-FACTORIAL HepG2 Assay for Estrogen Response Element (ERE) (AID 2282940); conditions: HepG2 ERE cis-reporter, Attagene RNA transcript; actives raise or lower the signal
Procedure, shortened: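 Readout: reporter mRNA induction by RT-PCR, FAM-labelled primer extension, HpaI digestion and capillary electrophoresis, 24 h after dosing transfected HepG2 cells. Endogenous transcription factors act on cis-element-regulated reporters. Gain or loss fitted against DMSO.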

[17] = ATG_Ets_CIS: Attagene CIS-FACTORIAL HepG2 Assay for human Erythroblast Transformation Specific (ETS) (AID 2282941); conditions: HepG2 ETS cis-reporter transcription, actives raise or lower the signal
Procedure, shortened: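 HepG2 cells transfected with multiple cis-regulated reporter units measuring endogenous ETS-driven transcription, 24 h after dosing. Reporter mRNA quantified by RT-PCR with capillary electrophoresis; bidirectional fit relative to DMSO.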

[18] = target: Hepatocyte nuclear factor 3-beta (Homo sapiens) (UniProt Q9Y261); experiment: ATG_FoxA2_CIS: Attagene CIS-FACTORIAL HepG2 Assay for human Forkhead box A2 (FOXA2) (AID 2282942); conditions: HepG2 cis-reporter transcription factor activity, 24 h; actives raise or lower the signal
Procedure, shortened: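 HepG2 transiently transfected with a multiplexed cis-promoter reporter library read endogenous FOXA2 activity. After 24 h compound exposure, reporter mRNA was quantified by RT-PCR, HpaI digestion and capillary electrophoresis. Bidirectional fit against DMSO.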

[19] = ATG_FoxO_CIS: Attagene CIS-FACTORIAL HepG2 Assay for human Forkhead box O (FoxO) (AID 2282943); conditions: HepG2 Attagene cis-reporter, FoxO element, mRNA; actives raise or lower the signal
Procedure, shortened: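 HepG2, transient MRTU transfection (cis element, endogenous TFs). Dose 24 h. TriZol RNA → oligo(dT) RT → PCR → 6-FAM primer extension → HpaI cut → CE. Gain/loss vs DMSO.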

[20] = ATG_GATA_CIS: Attagene CIS-FACTORIAL HepG2 Assay for human GATA Binding Protein (AID 2282944); conditions: HepG2 GATA cis-element reporter, Attagene multiplex mRNA; actives raise or lower the signal
Procedure, shortened: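 Read-out: fluorescent reporter mRNA fragments resolved by capillary electrophoresis after RT-PCR. Human liver HepG2 cells carried transiently transfected cis-regulated reporter constructs; chemicals incubated 24 h; gain or loss of signal fitted relative to DMSO.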

Measured: AC50

Sequence of Aryl hydrocarbon receptor (Homo sapiens) (P35869 whole entry, looked up): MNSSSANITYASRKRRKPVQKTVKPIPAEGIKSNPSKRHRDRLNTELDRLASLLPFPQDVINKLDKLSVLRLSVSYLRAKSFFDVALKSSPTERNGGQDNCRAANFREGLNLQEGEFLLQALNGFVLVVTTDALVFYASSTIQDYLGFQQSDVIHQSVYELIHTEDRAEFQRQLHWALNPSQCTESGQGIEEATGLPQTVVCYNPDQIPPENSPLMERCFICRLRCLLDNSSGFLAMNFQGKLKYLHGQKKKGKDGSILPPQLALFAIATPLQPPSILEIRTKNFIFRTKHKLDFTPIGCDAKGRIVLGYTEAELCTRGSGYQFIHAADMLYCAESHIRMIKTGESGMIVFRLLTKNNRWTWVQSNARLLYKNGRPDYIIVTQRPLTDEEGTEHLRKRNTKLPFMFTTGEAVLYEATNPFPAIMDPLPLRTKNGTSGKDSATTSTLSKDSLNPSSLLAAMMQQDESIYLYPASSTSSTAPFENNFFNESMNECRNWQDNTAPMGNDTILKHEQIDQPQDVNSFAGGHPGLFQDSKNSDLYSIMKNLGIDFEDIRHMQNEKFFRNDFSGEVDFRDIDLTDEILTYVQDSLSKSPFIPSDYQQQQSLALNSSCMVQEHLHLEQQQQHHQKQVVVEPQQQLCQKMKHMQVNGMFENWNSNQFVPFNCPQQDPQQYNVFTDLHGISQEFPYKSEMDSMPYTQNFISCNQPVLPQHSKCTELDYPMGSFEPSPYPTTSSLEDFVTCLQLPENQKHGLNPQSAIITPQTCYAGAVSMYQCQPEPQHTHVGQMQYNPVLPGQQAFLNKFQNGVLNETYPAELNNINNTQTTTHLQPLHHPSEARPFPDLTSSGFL
Sequence of Retinoic acid receptor alpha (Homo sapiens) (P10276 whole entry, looked up): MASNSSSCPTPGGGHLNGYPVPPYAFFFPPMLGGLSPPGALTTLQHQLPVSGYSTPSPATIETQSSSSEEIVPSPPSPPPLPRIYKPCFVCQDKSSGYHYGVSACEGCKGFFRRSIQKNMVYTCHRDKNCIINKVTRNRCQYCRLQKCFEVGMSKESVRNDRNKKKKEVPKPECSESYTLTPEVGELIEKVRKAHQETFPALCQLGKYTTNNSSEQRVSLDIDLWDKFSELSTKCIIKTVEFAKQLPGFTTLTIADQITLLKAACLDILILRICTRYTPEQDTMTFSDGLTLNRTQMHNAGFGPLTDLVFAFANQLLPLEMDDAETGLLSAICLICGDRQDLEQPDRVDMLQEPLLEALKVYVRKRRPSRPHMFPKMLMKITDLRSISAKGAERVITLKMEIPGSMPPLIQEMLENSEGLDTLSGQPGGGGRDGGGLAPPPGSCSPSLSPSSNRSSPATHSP
Sequence of Transcription factor E2F1 (Homo sapiens) (Q01094 whole entry, looked up): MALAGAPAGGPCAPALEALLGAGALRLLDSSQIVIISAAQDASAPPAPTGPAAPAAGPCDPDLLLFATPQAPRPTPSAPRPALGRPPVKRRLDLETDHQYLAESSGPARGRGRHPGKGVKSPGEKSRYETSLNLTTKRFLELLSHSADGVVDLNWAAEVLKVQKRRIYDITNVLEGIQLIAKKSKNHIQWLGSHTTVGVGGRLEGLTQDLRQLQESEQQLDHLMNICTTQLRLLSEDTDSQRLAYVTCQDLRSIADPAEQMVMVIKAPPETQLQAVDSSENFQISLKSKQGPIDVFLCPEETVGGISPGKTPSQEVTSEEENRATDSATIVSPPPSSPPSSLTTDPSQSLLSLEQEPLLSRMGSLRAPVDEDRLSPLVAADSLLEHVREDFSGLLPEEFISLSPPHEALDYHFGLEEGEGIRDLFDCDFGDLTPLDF
Sequence of CCAAT/enhancer-binding protein beta (Homo sapiens) (P17676 whole entry, looked up): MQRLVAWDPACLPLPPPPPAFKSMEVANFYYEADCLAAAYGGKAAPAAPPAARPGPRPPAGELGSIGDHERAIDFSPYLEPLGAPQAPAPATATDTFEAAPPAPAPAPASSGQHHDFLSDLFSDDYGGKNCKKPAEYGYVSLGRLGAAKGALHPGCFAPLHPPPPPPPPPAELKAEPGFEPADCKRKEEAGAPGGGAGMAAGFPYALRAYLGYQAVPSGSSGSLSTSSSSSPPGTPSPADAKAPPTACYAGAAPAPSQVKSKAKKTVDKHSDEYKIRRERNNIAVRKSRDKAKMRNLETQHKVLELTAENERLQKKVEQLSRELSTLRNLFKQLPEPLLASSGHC
Sequence of Hepatocyte nuclear factor 3-beta (Homo sapiens) (Q9Y261 whole entry, looked up): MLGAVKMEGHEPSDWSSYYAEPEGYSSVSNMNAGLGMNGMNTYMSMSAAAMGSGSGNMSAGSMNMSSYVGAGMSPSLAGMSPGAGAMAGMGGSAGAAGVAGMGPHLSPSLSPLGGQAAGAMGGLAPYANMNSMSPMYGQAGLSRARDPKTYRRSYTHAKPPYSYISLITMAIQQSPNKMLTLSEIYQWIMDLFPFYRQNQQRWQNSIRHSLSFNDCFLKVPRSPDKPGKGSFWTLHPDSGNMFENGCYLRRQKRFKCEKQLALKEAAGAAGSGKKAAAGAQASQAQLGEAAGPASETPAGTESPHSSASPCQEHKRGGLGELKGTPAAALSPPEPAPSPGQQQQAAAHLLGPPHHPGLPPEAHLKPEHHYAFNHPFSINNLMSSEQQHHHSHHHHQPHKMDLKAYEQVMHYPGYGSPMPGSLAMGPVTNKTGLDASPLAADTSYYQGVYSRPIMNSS

O=C(O)C(F)(F)C(F)(F)C(F)(F)C(F)(F)C(F)(F)C(F)(F)C(F)(F)C(F)(F)C(F)(F)C(F)(F)C(F)(F)C(F)(F)F
inactive: all assays above

Nc1ccc([N+](=O)[O-])cc1O
active: [6] 25.5 µM
inactive: all other assays above

O=C(O)C(F)(F)C(F)(F)C(F)(F)F
active: [16] 150 µM
inactive: [1] | [2] | [3] | [4] | [5] | [6] | [7] | [8] | [9] | [10] | [11] | [12] | [13] | [14] | [15] | [16] | [17] | [18] | [19] | [20]

C=C(C)C(=O)OCC(F)(F)C(F)(F)C(F)(F)F
inactive: [1] | [2] | [3] | [4] | [5] | [6] | [7] | [8] | [9] | [10] | [11] | [12] | [13] | [14] | [15] | [16] | [17] | [18] | [19] | [20]
active: [16] 30.8 µM

CC(C)(C)c1ccc(OC2CCCCC2O)cc1 (centres undefined)
active: [4] 48.8 µM | [7] 24.5 µM | [9] 42.4 µM
inactive: all other assays above

O=C(CC(=O)C(F)(F)C(F)(F)F)C(F)(F)F
inactive: [1] | [2] | [3] | [4] | [5] | [6] | [7] | [8] | [9] | [10] | [11] | [12] | [13] | [14] | [15] | [16] | [17] | [18] | [19] | [20]
active: [7] 150 µM

O=C(O)C(F)(F)C(F)(F)C(F)(F)C(F)(F)C(F)(F)C(F)(F)C(F)(F)C(F)(F)Cl
active: [2] 50 µM | [5] 39.1 µM and 34.7 µM | [8] 83.2 µM | [14] 50 µM and 64.8 µM | [16] 15.4 µM and 21.7 µM
inactive: [1] | [2] | [3] | [4] | [6] | [7] | [8] | [9] | [10] | [11] | [12] | [13] | [15] | [18] | [19] | [20]

C=CC(F)(F)C(F)(F)C(F)(F)C(F)(F)C(F)(F)C(F)(F)C(F)(F)C(F)(F)C=C
active: [16] 4.46 µM
inactive: all other assays above

FC(F)(F)C(F)(F)C(F)(F)C(F)(F)C(F)(F)C(F)(F)C(F)(F)C(F)(F)CCS
inactive: all assays above

O=S(=O)(OCCOC(F)(F)F)C(F)(F)F
inactive: [1] | [2] | [3] | [4] | [5] | [6] | [7] | [8] | [9] | [10] | [11] | [12] | [13] | [14] | [15] | [16] | [18] | [19] | [20]
active: [6] 101 µM

OCC(F)(F)C(F)(F)C(F)(F)F
inactive: all assays above

FC(F)(F)C(F)(F)C(F)(F)C(F)(F)C(F)(F)C(F)(F)C(F)(F)C(F)(F)F
inactive: all assays above
